Assay results from PubChem BioAssay (NCI).
This is part of a sample that, as a whole, favours compounds with a hit. Of some 83,000 tested, about 20% had one in any assay.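 Step 1: grow cells in 96-well plates. Step 2: add test compound at a single concentration. Step 3: incubate 48 h. Step 4: record percent growth.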 Calls of active or inactive are those of the source. How the source made its calls: active means growth percent below 10; inactive means the rest.

What was measured:
Assay in all cases: NCI-60 one-dose screen, 48 h (100 = growth as untreated, 0 = no growth, -100 = all killed)
Details in all cases: 10 µM unless noted
DU-145 prostate = test system: DU-145 prostate
K-562 leukemia = test system: K-562 leukemia
MALME-3M melanoma = test system: MALME-3M melanoma
MDA-MB-231 breast = test system: MDA-MB-231 breast
RXF 393 renal = test system: RXF 393 renal
SF-268 CNS = test system: SF-268 CNS
SF-295 CNS = test system: SF-295 CNS
SF-539 CNS = test system: SF-539 CNS
UACC-257 melanoma = test system: UACC-257 melanoma
M14 melanoma = test system: M14 melanoma

Measured: growth

c1ccc2[nH]c(-c3ccc(OCCCCCOc4ccc(-c5nc6ccccc6[nH]5)cc4)cc3)nc2c1
inactive: DU-145 prostate 21.4% | MDA-MB-231 breast 40.5% | SF-295 CNS 53% | UACC-257 melanoma 71.4%
active: K-562 leukemia -13.8% | MALME-3M melanoma -30.8% | RXF 393 renal -74.2% | SF-268 CNS -37.7% | SF-539 CNS -12.8% | M14 melanoma -38.6%

Cc1cc2cn3c4ccc(O)cc4nc(N)c3c2cc1C
active: DU-145 prostate 4.25% | K-562 leukemia -14.9% | SF-295 CNS 1.42% | M14 melanoma 4.96%
inactive: MALME-3M melanoma 39.6% | MDA-MB-231 breast 27.3% | RXF 393 renal 41.1% | SF-268 CNS 12.9% | SF-539 CNS 11.4% | UACC-257 melanoma 53.1%

CC1=NN(c2cccc(Cl)c2)C(=O)/C1=C\c1cn(-c2nc(N3CCOCC3)nc(N3CCOCC3)n2)c2ccccc12
inactive: DU-145 prostate 106% | K-562 leukemia 114% | MALME-3M melanoma 104% | MDA-MB-231 breast 112% | RXF 393 renal 115% | SF-268 CNS 95.4% | SF-295 CNS 105% | SF-539 CNS 109% | UACC-257 melanoma 106% | M14 melanoma 103%

COC(=O)c1ccc2[nH]c(O)c(C(=Nc3ccc(N(C)C(=O)CN4CCN(C)CC4)cc3)c3ccc(C)cc3)c2c1
active: DU-145 prostate -14.2% | K-562 leukemia -32.9% | MALME-3M melanoma -94.6% | MDA-MB-231 breast -22.9% | RXF 393 renal -98.2% | SF-268 CNS 5.16% | SF-295 CNS 1.13% | SF-539 CNS -96.1% | UACC-257 melanoma -59.4% | M14 melanoma -83.7%

N=C(N)c1ccc(-c2ccc(-c3ccc(Cl)cc3)s2)s1
active: DU-145 prostate -87.8% | K-562 leukemia -45.8% | MALME-3M melanoma -29.9% | MDA-MB-231 breast -80.5% | RXF 393 renal -85% | SF-268 CNS -68.6% | SF-295 CNS -68.8% | SF-539 CNS -86.7% | UACC-257 melanoma -37.7% | M14 melanoma -72.7%

Nc1ncn([C@@H]2O[C@H](CO)[C@@H](O)C2(F)F)c(=O)n1
inactive: DU-145 prostate 43.5% | K-562 leukemia 65.7% | MALME-3M melanoma 67.9% | MDA-MB-231 breast 80% | RXF 393 renal 45% | SF-268 CNS 65.4% | SF-295 CNS 77.9% | SF-539 CNS 22.3% | UACC-257 melanoma 77.5% | M14 melanoma 15.6%

Cc1ncc(C(=O)Nc2ccc(CN3CCN(C)CC3)c(C(F)(F)F)c2)cc1C#Cc1cnc(NC2CC2)c2ncccc12
active: DU-145 prostate -83.1% | K-562 leukemia -56.8% | MALME-3M melanoma -88.5% | MDA-MB-231 breast -97.3% | RXF 393 renal -90.6% | SF-268 CNS -72.7% | SF-295 CNS -91.8% | SF-539 CNS -98.3% | UACC-257 melanoma -65% | M14 melanoma -89.8%

Oc1ccc([S+](c2ccc(O)cc2)c2ccc(O)cc2)cc1
inactive: DU-145 prostate 120% | K-562 leukemia 94.7% | MALME-3M melanoma 106% | MDA-MB-231 breast 117% | RXF 393 renal 94.6% | SF-268 CNS 114% | SF-295 CNS 96% | SF-539 CNS 98.9% | UACC-257 melanoma 98.4% | M14 melanoma 105%

CCCCCCCCCC[N+](C)(C)C
inactive: DU-145 prostate 34% | K-562 leukemia 22.3% | MALME-3M melanoma 24.8% | MDA-MB-231 breast 14.3% | SF-268 CNS 13.2% | SF-295 CNS 36.1% | UACC-257 melanoma 66.3%
active: RXF 393 renal -42.3% | SF-539 CNS 1.4% | M14 melanoma 6.8%

CCCCCc1ccnc(CC(=O)c2ccc(OC)cc2)c1
inactive: DU-145 prostate 105% | K-562 leukemia 68.1% | MALME-3M melanoma 90.3% | MDA-MB-231 breast 98% | RXF 393 renal 106% | SF-268 CNS 98.7% | SF-295 CNS 97.4% | SF-539 CNS 97.2% | UACC-257 melanoma 90.9% | M14 melanoma 99.2%

COc1cc(OC)c(NC(=O)n2ncc3cc(Nc4ncnc5ccccc45)ccc32)cc1Cl
inactive: DU-145 prostate 56.9% | K-562 leukemia 99.4% | MALME-3M melanoma 110% | MDA-MB-231 breast 97.2% | RXF 393 renal 88.4% | SF-268 CNS 87.4% | SF-295 CNS 98.7% | SF-539 CNS 99.5% | UACC-257 melanoma 118% | M14 melanoma 100%

CCOC(=O)c1sc(NS(=O)(=O)c2ccccc2)nc1C
inactive: DU-145 prostate 145% | K-562 leukemia 144% | MALME-3M melanoma 120% | MDA-MB-231 breast 107% | RXF 393 renal 114% | SF-268 CNS 114% | SF-295 CNS 133% | SF-539 CNS 101% | UACC-257 melanoma 110% | M14 melanoma 107%

CC(C)(C)c1ccc(OCCOC(=O)CBr)cc1
inactive: DU-145 prostate 109% | K-562 leukemia 82.8% | MALME-3M melanoma 107% | MDA-MB-231 breast 88% | RXF 393 renal 78.5% | SF-268 CNS 96.3% | SF-295 CNS 116% | SF-539 CNS 100% | UACC-257 melanoma 106% | M14 melanoma 95.8%
